# Assay outcomes (PubChem BioAssay)
# Many of the other results were omitted from the sample, so hits are more common in it than they were.
# Dicer inh = inhibitors of Dicer pre-microRNA processing, primary screen, biochemical, cat-ELCCA, chemiluminescence. Endoribonuclease Dicer (Homo sapiens), Q9UPY3. cat-ELCCA pre-miR-21 Dicer processing; active compounds read high. z-score at 25 µM. hit rate 6% among 47,000. AID 1347074, 2019; in the data active = z-score above about 3, passing the limit was not always enough;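 note: higher signal means more uncleaved substrate so more Dicer inhibition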
# Numbers stand for hits; n = inactive.
SMILES,Dicer inh
Nc1ccc(S(=O)(=O)c2ccc(N)cc2)cc1,n
CCOC(=O)C1=C(C)Nc2nnnn2C1c1ccccc1 (stereo not drawn),3.1
COc1ccccc1Nc1cc(=O)[nH]c(=O)[nH]1,3.6
CCOC(=O)C1=C(C)NC2=C(C(=O)CC(c3ccccc3)C2)C1c1cccc(Br)c1 (stereo not drawn),5.36
CCOC(=O)NNC(=S)Nc1ccccc1C(F)(F)F,n
O=C(CSc1nn2cnnc2s1)N(C1CCCCC1)C1CCCCC1,n
COc1ccc(C(=O)C(OC(=O)c2ccncc2)c2ccccc2)cc1 (stereo not drawn),n
CCOC(=O)c1cnc2cc(-c3ccc(Cl)cc3)nn2c1C,n
Cc1cccn2cc(-c3cccc(NS(=O)(=O)c4ccc(Br)cc4)c3)nc12,4.1
Nc1nc2c(c(C(F)(F)F)n1)CCCC2,n
Cc1cc(C)c(CSC2=NCCN2)c(C)c1CSC1=NCCN1,n
Cn1c(-c2ccc(F)cc2)cnc1NCc1cccc(Br)c1,n
CC(C)(C)OC(=O)N1CCCN(S(=O)(=O)c2ccc(N3C(=O)CC4(CCCC4)C3=O)c(Cl)c2)CC1,n
Cc1cc(NS(=O)(=O)N2CCC(C)CC2)no1,n
Cn1c(-c2ccc(F)cc2)cnc1NCc1cc(Cl)ccc1O,5.61
CCOc1ccc(C2c3c(oc4ccc(F)cc4c3=O)C(=O)N2CC2CCCO2)cc1OC (stereo not drawn),n
CC(C)NC(=O)CSc1nccc(-c2cccs2)n1,n
CCOC(=O)c1cnc(Sc2ccc(Cl)cc2)nc1C(F)(F)F,n
CCC(=O)N1c2ccccc2C(N(C(=O)c2cccs2)c2ccccc2)CC1C (stereo not drawn),n
COC(=O)/C=C1/NCC(OC(=O)c2ccc(C(C)(C)C)cc2)CNC1=O (stereo not drawn),4.4
O=C(NCc1ccccc1)C1CCC(C(=O)NCc2ccccc2)N1 (stereo not drawn),n
CCOC(=O)c1c[nH]c2ccc(C(F)(F)F)cc2c1=O,n
Cc1[nH]n(-c2ccccc2)c(=O)c1N=Nc1ccc(N2CCCCC2)cc1,3.6
COc1cccc(CN2CCN(Cc3ccc4c(c3)OCO4)CC2)c1OC,3.5
CCCCCCSC1=C(C#N)C(=O)NC(CO)S1 (stereo not drawn),n
SMILES,Dicer inh
COC(=O)c1sc(N2C(=O)c3oc4cc(C)c(C)cc4c(=O)c3C2c2ccc(OC)cc2)nc1C (stereo not drawn),n
O=C(Nc1nnc(Sc2ccnc3cc(Cl)ccc23)s1)c1cccs1,n
CCOc1cc(C(Nc2ccccn2)c2ccc3cccnc3c2O)ccc1O (stereo not drawn),n
O=C(Nc1ccc(Br)c(C(F)(F)F)c1)c1csc(-c2cccc(Cl)c2Cl)n1,n
CCCCCCCc1ccc(C(=O)NC(=S)Nc2cccc(C)n2)cc1,n
O=C1c2ccccc2NC(c2ccc3c(c2)OCO3)N1Cc1ccccc1 (stereo not drawn),3.4
COc1ccc(NC(=O)c2sc3nc4c(cc3c2N)CCCCC4)cc1,n
Cc1ccsc1C1Nc2nonc2NC2=C1C(=O)CC(C)(C)C2 (stereo not drawn),n
COC(=O)C1=C(C)NC2=C(C(=O)CC(c3ccc(OC)c(OC)c3)C2)C1c1ccc(OC)cc1OC (stereo not drawn),n
Cc1ccc(/C=C2\NC(=S)NC2=O)cc1,4.7
O=C(N/N=C/c1ccccc1Cl)N/N=C/c1ccccc1Cl,3.8
CN(C)/C=C(\C#N)c1ccc(OCc2ccc(Cl)c(Cl)c2)cc1,n
CCN1CCN(Cc2ccc3cccnc3c2O)CC1,n
CCCn1c(N2CCCCC2)nc2c1c(=O)[nH]c(=O)n2C,n
COc1ccc(NC(=O)OC(C)(C)C)cc1,n
CSc1sc(C#N)c2c1/C(=N\O)CCC2,4.4
CCc1ccc(C(=O)/C=C/Sc2nc3ccc(C)cc3[nH]2)cc1,n
O=C(NC1CCCC1)c1cc2n(n1)C(C(F)(F)F)CC(c1ccc(Br)cc1)N2 (stereo not drawn),4.4
CC1(C)CC(=O)C2=C(C1)N1C(=C(C#N)C2c2ccc3c(c2)OCO3)N=C(N)c2ccccc21 (stereo not drawn),n
CC(C)(C)c1ccc(OS(=O)(=O)c2ccc(Oc3c(Cl)cccc3[N+](=O)[O-])cc2)cc1,n
Cc1ccc(C)c(OCc2nc(-c3cccs3)no2)c1,n
CC(C)(C)C(=O)/C(C#N)=C/c1ccc([N+](=O)[O-])s1,n
Clc1ccc(C2CC(c3ccccc3)=NN2c2ccccc2)cc1 (stereo not drawn),n
CC1CCN(c2oc(-c3ccc(F)cc3)nc2S(=O)(=O)c2ccccc2)CC1,n
Cc1ccc(S(=O)(=O)c2nc(-c3ccccc3)oc2S(C)(=O)=O)cc1,n
SMILES,Dicer inh
COc1ccc(O)c(C2=Nc3ccccc3N=C(c3ccco3)C2)c1,n
O=C(CSc1nc2ccccc2nc1N1CCCCC1)N1CCN(C2CCCC2)CC1,n
COCCCNc1ccc([N+](=O)[O-])c(NCCCOC)c1C#N,n
CC1=C(C(=O)OCC(C)C)C(c2ccccc2)C2=C(CC(c3ccccc3)CC2=O)N1 (stereo not drawn),3.6
N[C@@H](Cc1cc(I)c(Oc2cc(I)c(O)c(I)c2)c(I)c1)C(=O)O,4.34
C=CCOc1cccc(C2c3c(oc4ccc(C)cc4c3=O)C(=O)N2Cc2ccc3c(c2)OCO3)c1 (stereo not drawn),n
COc1ccc(Nc2nc(-c3cccnc3)cs2)cc1,n
CCOC(=O)C1=C(c2ccccc2)Nc2ncnn2C1c1ccc(F)cc1 (stereo not drawn),n
COc1ccc(S(=O)(=O)N2CCSC2c2ccccc2)cc1 (stereo not drawn),n
Nc1cccc(-c2nc3ccccc3[nH]2)c1,n
S=c1[nH]c(=S)c2cnc(N3CCN(c4ccccc4)CC3)nc2[nH]1,n
CCOC(=O)c1cc(C)nc(N2CCCCC2)c1C#N,n
O=C(O)CCCC(=O)N1N=C(c2cccs2)CC1c1cn(-c2ccccc2)nc1-c1ccccc1 (stereo not drawn),n
COc1ccc(OCCN)cc1,n
CCOc1cccc(=O)c2c(C)n(-c3ccc(OC)cc3)c(C)c12,n
O=C(CSc1nc(-c2ccccc2)cs1)c1ccccc1,n
O=C(Cn1c(-c2ccccc2)cc(=O)n2ncnc12)N/N=C/c1ccc2c(c1)OCO2,n
COC(=O)Cn1c(=O)oc2ccccc21,n
CC(=O)c1sc(-c2ccccc2)cc1NC(=O)CN1CCN(C(=O)c2ccc(C)cc2)CC1,n
COc1cccc(C2Oc3ccccc3C3CC(c4ccccc4O)=NN32)c1 (stereo not drawn),n
Cc1ccc(C(Nc2cccc(C)n2)c2ccc3cccnc3c2O)cc1 (stereo not drawn),17
CC1=C(C(=O)OCC2CCCO2)C(c2coc3ccc(Cl)cc3c2=O)C2=C(CCCC2=O)N1 (stereo not drawn),n
Cc1ccc(C2NC(=S)NC3=C2C(=O)c2ccccc23)cc1 (stereo not drawn),n
Cc1nnc2n1NC(c1ccc(Cl)cc1)C(C(=O)NCC1CCCO1)S2 (stereo not drawn),n
CN(C)c1ccc(NC(=O)c2cc3c(n(-c4ccccc4)c2=O)CC(C)(C)CC3=O)cc1,n
SMILES,Dicer inh
Brc1ccc(CSc2nc3ccccc3o2)cc1,n
CCCCN1Cc2c(n(CC(N)=O)c3cc(-c4ccccc4)nn3c2=O)C1=O,n
CCOCCOC(=O)C1=C(C)NC2=C(C(=O)CC(C)(C)C2)C1c1ccc(O)c(OCC)c1 (stereo not drawn),n
Cc1ccc(C2CC(C(F)(F)F)n3nc(C(=O)NC(C)C)cc3N2)cc1 (stereo not drawn),n
Cc1ccc(/C(O)=C2/C(=O)C(=O)N(c3ccccc3)C2=S)cc1,n
CCOC(=O)NC(Nc1ccccc1F)(C(=O)OCC)C(F)(F)F (stereo not drawn),n
Cc1[nH]cnc1C(=O)N/N=C/c1ccncc1,n
CCn1c2ccccc2c2nnc(SCC(=O)c3ccccc3)nc21,n
COCCOc1nc2c(c(=O)n(C)c(=O)n2C)n1C(C)c1ccccc1 (stereo not drawn),n
